According to the supplement of paper PMC13392028:
In all, about 4,100 sequences were measured (“RBNS R-value (6-mer enrichment in protein-bound RNA vs input library)”: median about 0.99, highest 2% from about 1.4 on). The full list was thinned out, with the highest values kept by preference.

Test system: PfIESI-1 RRM domain (Plasmodium falciparum ortholog aa 875-1232, GST fusion)
Experiment: RBNS R-value (6-mer enrichment in protein-bound RNA vs input library) (ratio); higher = stronger binding preference; the methods of the paper give 50 / 100 / 500 nM protein instead
Experimental: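 RNA Bind-n-Seq: recombinant GST-tagged IESI-1 RRM domain was incubated at room temperature with a random 40-nt in vitro transcribed RNA library at 250, 500 or 1000 nM protein. Bound RNA was pulled down on glutathione beads and sequenced. R-value is the enrichment of each 6-mer in the bound RNA relative to the input library. Each 6-mer sits inside the random 40-mer context, not as an isolated oligo. Values are replicate 1 only.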

Sequence | RBNS R-value (protein concentration: 250 nM) | RBNS R-value (protein concentration: 500 nM) | RBNS R-value (protein concentration: 1000 nM)
UGUAAU | 0.85 | 0.907 | 0.853
CCCGGU | 1.22 | 1.12 | 1.21
AGAAUA | 1.03 | 1.18 | 1.1
GCACCG | 1.14 | 1.09 | 1.14
UUGUCA | 0.891 | 0.887 | 0.9
AAUUAA | 0.748 | 0.862 | 0.797
AGAGUC | 1.01 | 1.03 | 1.05
AGAGAC | 1.18 | 1.21 | 1.17
UCUUGA | 1.3 | 1.32 | 1.25
AGCAGG | 1.02 | 1.05 | 1.12
GUGAGA | 1.02 | 1.08 | 1.1
CUUUGG | 0.959 | 0.914 | 0.962
AAUGAG | 1.02 | 1.1 | 1.07
CACCCC | 1.3 | 1.16 | 1.24
UGAUGA | 3.34 | 3.56 | 2.48
AUGAUG | 3.17 | 3.42 | 2.39
ACUUGA | 1.42 | 1.46 | 1.34
GGAUAU | 0.937 | 0.921 | 0.959
GAUUCA | 1.44 | 1.56 | 1.35
UGAGAA | 1.33 | 1.39 | 1.34
AGAAAU | 1.09 | 1.29 | 1.16
AAAUAA | 0.785 | 0.993 | 0.847
UUCUAC | 0.96 | 0.873 | 0.911

Sequence | RBNS R-value (protein concentration: 250 nM) | RBNS R-value (protein concentration: 500 nM) | RBNS R-value (protein concentration: 1000 nM)
ACACCA | 1.16 | 1.1 | 1.1
CUCUAC | 0.858 | 0.793 | 0.813
AACCAA | 0.985 | 1.04 | 1.01
UGAUUC | 2.44 | 2.61 | 1.97
UUCGUU | 0.853 | 0.817 | 0.9
UGAUAG | 1.87 | 2.08 | 1.65
CUCUCU | 0.881 | 0.796 | 0.867
GUUGAU | 1.71 | 1.81 | 1.51
GGGAGU | 1.1 | 1.05 | 1.09
GAACUU | 0.955 | 0.971 | 0.985
UCCGUC | 0.938 | 0.878 | 0.944
CAUGUU | 0.853 | 0.856 | 0.878
UGAUUA | 2.21 | 2.58 | 1.94
CCACGA | 1.17 | 1.13 | 1.15
GAACUG | 1.07 | 1.11 | 1.11
GGAUUU | 1.03 | 1.02 | 1.02
GUUGAG | 0.972 | 0.963 | 1
GGAUUG | 1.02 | 1.02 | 1.02
UUGACG | 1.14 | 1.1 | 1.07
CUUUAU | 0.759 | 0.733 | 0.732
AUUGAU | 2.21 | 2.4 | 1.85
CUUGAC | 1.28 | 1.19 | 1.22
UAUGAC | 0.947 | 0.945 | 0.924
